Data published in PubChem BioAssay (EPA / NIEHS).
Inconclusive results are not listed. Calls of active or inactive are those of the source. How the source made its calls: active means hit-call score of the fitted dose curve at least 0.9, where 1 is the maximum; inconclusive means response in the unintended direction; inactive means score below 0.9.

Experiments:
[1] = molecular target: rat Neurokinin-1 Receptor (NK1), Tacr1 (gene 24807) (UniProt P14600); experiment: NVS_GPCR_rNK1: NovaScreen (NVS) G Protein-Coupled Receptor Assay for rat Neurokinin-1 Receptor (NK1) (AID 2283309)
Method in brief: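 Rat submaxillary gland membranes; radioligand displacement read by filter-based scintillation counting after 1 h. Primary screen in duplicate at 25 uM; actives retested in concentration series; loss of binding fitted versus DMSO.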

[2] = molecular target: rat Neurokinin-3 Receptor (NK3), Tacr3 (gene 24808) (UniProt P16177); experiment: NVS_GPCR_rNK3: NovaScreen (NVS) G Protein-Coupled Receptor Assay for rat Neurokinin-3 Receptor (NK3) (AID 2283310)
Method in brief: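 Rat cortical membranes; radioligand binding with filtration and scintillation counting, 2 h after dosing. Primary screen in duplicate at 25 uM, then concentration-response up to 50 uM; loss of binding signal relative to DMSO.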

[3] = molecular target: rat Glutamate, AMPA Site (AMPA), Gria1 (gene 50592) (UniProt P19490); experiment: NVS_LGIC_rAMPA: NovaScreen (NVS) Ligand-Gated Ion Channel Assay for rat Glutamate, AMPA Site (AMPA) (AID 2283324)
Method in brief: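 Rat forebrain membranes; radioligand binding read 1 h after dosing by filtration and scintillation counting. Duplicate single-point screen at 25 uM, then concentration-response to 50 uM for threshold hits (e.g. 30% inhibition); loss of signal vs DMSO.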

[4] = molecular target: rat Glutamate, NMDA Agonist Site (GluNMDA), Grin1 (gene 24408) (UniProt P35439); experiment: NVS_LGIC_rGluNMDA_Agonist: NovaScreen (NVS) Ligand-Gated Ion Channel Assay for rat Glutamate, NMDA Agonist Site (GluNMDA) (AID 2283327)
Method in brief: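 Rat forebrain membranes, radioligand binding in the agonist-site protocol; 1 h after dosing; filter-based scintillation counting. Single-concentration duplicate screen at 25 uM, then concentration-response up to 50 uM for actives; gain-of-signal vs DMSO.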

[5] = molecular target: Adra2b (gene 24174) (UniProt P19328); experiment: NVS_GPCR_rmAdra2B: NovaScreen (NVS) G Protein-Coupled Receptor Assay for hybird cells Adrenergic, Alpha 2B Receptor (Adra2B) (AID 2283306)
Method in brief: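 Radioligand filter-binding assay on membrane proteins from neuroglioma/blastoma hybrid cells (rodent), 1 h after dosing; scintillation counting, loss of signal vs DMSO. Primary screen in duplicate at 25 uM, actives then run in concentration series.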

[6] = molecular target: rat Somatostatin Receptor (SST), Sstr1 (gene 25033) (UniProt P28646); experiment: NVS_GPCR_rSST: NovaScreen (NVS) G Protein-Coupled Receptor Assay for rat Somatostatin Receptor (SST) (AID 2283314)
Method in brief: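 Rat forebrain membranes; radioligand displacement read by filter-based scintillation counting 1 h after dosing. Primary screen in duplicate at 25 uM. Actives (e.g., 30% inhibition) were rerun as concentration-response to 50 uM max and fitted against DMSO.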

[7] = molecular target: rat Neonicotinoid receptor (NNR), Chrna7 (gene 25302) (UniProt Q05941); experiment: NVS_LGIC_rNNR_BungSens: NovaScreen (NVS) Ligand-Gated Ion Channel Assay for rat Neonicotinoid receptor (NNR) (AID 2283315)
Method in brief: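 Radioligand displacement binding on rat cortical membranes, 2.5 h incubation, filtration and scintillation counting. Loss of specific binding fitted relative to DMSO.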

[8] = NVS_IC_rCaDHPRCh_L: NovaScreen (NVS) Ion Channel Assay for rat Calcium Channel, Type L, Dihydropyridine Site (CaDHPRCh_L) (AID 2283320)
Method in brief: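 Radioligand binding to dihydropyridine site on rat cortical membranes, filter-based scintillation counting, 1 h after dosing. Screened in duplicate at 25 uM; actives rerun in concentration-response up to 50 uM. Loss of signal versus DMSO baseline.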

[9] = molecular target: Sodium channel protein type 1 subunit alpha (Rattus norvegicus) (UniProt P04774); experiment: NVS_IC_rNaCh_site2: NovaScreen (NVS) Ion Channel Assay for rat Sodium Channel, Site 2 (NaCh) (AID 2283322);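 further: hit means loss of radioligand binding signal relative to DMSO so AC50 marks displacement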
Method in brief: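 Membranes: rat forebrain. Format: competitive radioligand displacement, filter separation, scintillation readout, 1 h exposure. Primary screen in duplicate at 25 uM; actives retested in concentration series.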

[10] = molecular target: human Serotonin, 5-Hydroxytryptamine Receptor 3 (5HT3), HTR3A (gene 3359) (UniProt P46098); experiment: NVS_LGIC_h5HT3: NovaScreen (NVS) Ligand-Gated Ion Channel Assay for human Serotonin, 5-Hydroxytryptamine Receptor 3 (5HT3) (AID 2283325)
Method in brief: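 Radioligand displacement binding to human 5-HT3 from HEK293 membranes, read by filter-based scintillation counting after 1 h. Screen at 25 uM in duplicate; chemicals passing threshold were retested in concentration-response up to 50 uM.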

[11] = molecular target: human Peripheral-type Benzodiazepine Receptor (PBR), TSPO (gene 706) (UniProt P30536); experiment: NVS_MP_hPBR: NovaScreen (NVS) Membrane Protein Assay for human Peripheral-type Benzodiazepine Receptor (PBR) (AID 2283331);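 further: hits reduce radioligand binding relative to DMSO baseline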
Method in brief: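 Human colonic cell membranes were incubated with test chemical for 1 hour; radioligand binding was measured by filter-based scintillation counting. Primary screen ran in duplicate at 25 uM, with actives followed in concentration series; loss of signal versus DMSO baseline.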

[12] = molecular target: Metabotropic glutamate receptor 1 (Rattus norvegicus) (UniProt P23385); experiment: NVS_GPCR_rmMGluR1: NovaScreen (NVS) G Protein-Coupled Receptor Assay for rat Glutamate Metabotropic Receptor 1 (MGluR1) (AID 2283305)
Method in brief: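 Rat cerebellum membrane preparation, radioligand displacement binding read by filter-based scintillation counting 1 hour after dosing. Initial duplicate single-point screen at 25 uM, then concentration-response up to 50 uM; loss of signal versus DMSO baseline scored.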

[13] = molecular target: rat Thyrotropin Releasing Hormone Receptor (TRH), Trhr (gene 25570) (UniProt Q01717); experiment: NVS_GPCR_rTRH: NovaScreen (NVS) G Protein-Coupled Receptor Assay for rat Thyrotropin Releasing Hormone Receptor (TRH) (AID 2283329);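 further: hit means lower bound tracer signal versus DMSO baseline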
Method in brief: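 Competitive radioligand binding on rat forebrain membrane preparations, with filtration and scintillation readout after 4 h. Primary testing in duplicate at 25 uM; actives confirmed in concentration-response. DMSO defined baseline.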

[14] = molecular target: rat Vasopressin 1 Receptor (V1), Avpr1a (gene 25107) (UniProt P30560); experiment: NVS_GPCR_rV1: NovaScreen (NVS) G Protein-Coupled Receptor Assay for rat Vasopressin 1 Receptor (V1) (AID 2283316)
Method in brief: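 Radioligand binding on rat liver membranes, 1.5 h incubation, filter-based scintillation counting. Single 25 uM screen in duplicate; chemicals meeting threshold (e.g. 30% inhibition) run in concentration-response up to 50 uM.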

[15] = molecular target: rat Gamma-Aminobutyric Acid Type A Receptor, Non-Selective (GABAR-NonSelective), Gabra1 (gene 29705) (UniProt P62813); experiment: NVS_LGIC_rGABAR_NonSelective: NovaScreen (NVS) Ligand-Gated Ion Channel Assay for rat Gamma-Aminobutyric Acid Type A Receptor, Non-Selective (GABAR-NonSelective) (AID 2283326)
Method in brief: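 Radioligand displacement on rat whole-brain extract, 1 h, filter scintillation readout; signal loss fitted versus DMSO. Primary screen in duplicate at 25 uM; hits (e.g. ≥30% inhibition) retested in concentration-response up to 50 uM.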

Measured: AC50

rat Neurokinin-3 Receptor (NK3), Tacr3 (gene 24808), sequence (P16177 whole entry, looked up): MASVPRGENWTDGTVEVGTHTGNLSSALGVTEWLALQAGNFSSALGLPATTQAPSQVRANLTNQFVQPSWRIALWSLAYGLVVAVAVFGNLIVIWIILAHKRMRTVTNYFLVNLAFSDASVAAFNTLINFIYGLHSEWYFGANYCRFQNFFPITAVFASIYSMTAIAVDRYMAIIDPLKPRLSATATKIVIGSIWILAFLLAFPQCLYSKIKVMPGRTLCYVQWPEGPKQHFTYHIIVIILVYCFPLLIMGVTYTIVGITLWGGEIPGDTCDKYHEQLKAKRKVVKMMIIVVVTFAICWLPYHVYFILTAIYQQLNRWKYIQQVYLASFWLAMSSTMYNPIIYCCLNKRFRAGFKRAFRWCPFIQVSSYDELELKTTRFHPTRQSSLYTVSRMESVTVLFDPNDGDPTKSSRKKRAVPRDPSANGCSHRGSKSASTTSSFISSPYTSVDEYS
rat Neurokinin-1 Receptor (NK1), Tacr1 (gene 24807), sequence (P14600 whole entry, looked up): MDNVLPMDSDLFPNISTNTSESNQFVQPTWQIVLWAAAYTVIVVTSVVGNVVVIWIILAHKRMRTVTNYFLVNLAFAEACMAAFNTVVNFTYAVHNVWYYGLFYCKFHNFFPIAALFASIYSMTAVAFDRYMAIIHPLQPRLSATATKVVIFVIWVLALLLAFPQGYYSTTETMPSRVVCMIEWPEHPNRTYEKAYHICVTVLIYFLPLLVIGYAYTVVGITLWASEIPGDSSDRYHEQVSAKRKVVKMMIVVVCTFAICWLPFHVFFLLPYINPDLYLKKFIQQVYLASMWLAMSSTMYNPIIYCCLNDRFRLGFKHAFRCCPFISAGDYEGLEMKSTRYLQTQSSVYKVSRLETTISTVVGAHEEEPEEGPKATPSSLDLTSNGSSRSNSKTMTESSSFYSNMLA
human Peripheral-type Benzodiazepine Receptor (PBR), TSPO (gene 706), sequence (P30536 whole entry, looked up): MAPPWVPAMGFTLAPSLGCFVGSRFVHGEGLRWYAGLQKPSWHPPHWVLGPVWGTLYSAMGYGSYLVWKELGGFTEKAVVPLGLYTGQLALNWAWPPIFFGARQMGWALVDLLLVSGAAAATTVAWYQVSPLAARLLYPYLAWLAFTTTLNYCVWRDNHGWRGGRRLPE
rat Neonicotinoid receptor (NNR), Chrna7 (gene 25302), sequence (Q05941 whole entry, looked up): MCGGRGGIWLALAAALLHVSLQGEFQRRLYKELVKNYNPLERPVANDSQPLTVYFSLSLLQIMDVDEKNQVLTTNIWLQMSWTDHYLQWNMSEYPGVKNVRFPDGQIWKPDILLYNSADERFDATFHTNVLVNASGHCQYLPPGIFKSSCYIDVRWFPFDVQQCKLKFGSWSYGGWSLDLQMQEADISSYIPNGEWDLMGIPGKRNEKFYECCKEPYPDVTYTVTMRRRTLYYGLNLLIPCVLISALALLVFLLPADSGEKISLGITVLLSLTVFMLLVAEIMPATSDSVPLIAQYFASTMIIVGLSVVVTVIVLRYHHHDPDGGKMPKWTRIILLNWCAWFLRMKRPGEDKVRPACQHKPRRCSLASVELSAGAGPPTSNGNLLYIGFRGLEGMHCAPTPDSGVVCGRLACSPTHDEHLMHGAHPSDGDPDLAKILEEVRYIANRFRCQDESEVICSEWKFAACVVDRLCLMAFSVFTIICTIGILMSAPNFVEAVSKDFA
human Serotonin, 5-Hydroxytryptamine Receptor 3 (5HT3), HTR3A (gene 3359), sequence (P46098 whole entry, looked up): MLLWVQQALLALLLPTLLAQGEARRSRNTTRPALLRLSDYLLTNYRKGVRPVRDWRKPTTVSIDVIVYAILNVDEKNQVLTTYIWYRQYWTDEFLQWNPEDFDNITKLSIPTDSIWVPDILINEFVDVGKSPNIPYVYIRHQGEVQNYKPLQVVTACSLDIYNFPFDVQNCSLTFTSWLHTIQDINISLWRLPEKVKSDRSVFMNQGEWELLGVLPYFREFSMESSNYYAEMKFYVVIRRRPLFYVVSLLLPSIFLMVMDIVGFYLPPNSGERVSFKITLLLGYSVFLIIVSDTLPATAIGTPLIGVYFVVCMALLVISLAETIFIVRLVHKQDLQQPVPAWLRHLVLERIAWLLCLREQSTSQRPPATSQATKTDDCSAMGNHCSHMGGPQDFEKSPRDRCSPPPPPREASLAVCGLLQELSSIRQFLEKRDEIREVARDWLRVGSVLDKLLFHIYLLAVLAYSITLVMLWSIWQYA
rat Thyrotropin Releasing Hormone Receptor (TRH), Trhr (gene 25570), sequence (Q01717 whole entry, looked up): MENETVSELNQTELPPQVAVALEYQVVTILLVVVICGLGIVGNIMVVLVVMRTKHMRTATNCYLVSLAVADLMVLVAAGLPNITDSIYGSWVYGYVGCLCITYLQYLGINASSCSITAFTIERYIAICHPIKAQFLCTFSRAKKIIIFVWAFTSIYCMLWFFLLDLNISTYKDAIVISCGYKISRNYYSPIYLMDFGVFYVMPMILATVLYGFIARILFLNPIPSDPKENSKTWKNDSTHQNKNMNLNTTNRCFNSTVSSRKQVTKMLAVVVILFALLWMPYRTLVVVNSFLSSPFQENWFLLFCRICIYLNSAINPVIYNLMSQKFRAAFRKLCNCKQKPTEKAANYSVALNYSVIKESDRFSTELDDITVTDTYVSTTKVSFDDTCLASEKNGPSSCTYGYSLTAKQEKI
Adra2b (gene 24174), sequence (P19328 whole entry, looked up): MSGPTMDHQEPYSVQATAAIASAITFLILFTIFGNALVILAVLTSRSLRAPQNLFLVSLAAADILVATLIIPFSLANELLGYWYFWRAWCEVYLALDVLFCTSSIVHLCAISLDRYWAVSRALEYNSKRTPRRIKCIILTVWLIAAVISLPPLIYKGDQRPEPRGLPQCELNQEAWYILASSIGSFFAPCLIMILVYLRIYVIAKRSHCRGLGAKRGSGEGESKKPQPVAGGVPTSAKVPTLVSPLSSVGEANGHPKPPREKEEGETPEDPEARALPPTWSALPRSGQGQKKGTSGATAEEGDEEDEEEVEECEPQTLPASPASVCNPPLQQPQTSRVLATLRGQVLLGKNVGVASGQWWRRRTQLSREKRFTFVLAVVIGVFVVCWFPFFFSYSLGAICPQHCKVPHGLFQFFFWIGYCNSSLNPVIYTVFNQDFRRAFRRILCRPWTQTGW
rat Glutamate, AMPA Site (AMPA), Gria1 (gene 50592), sequence (P19490 whole entry, looked up): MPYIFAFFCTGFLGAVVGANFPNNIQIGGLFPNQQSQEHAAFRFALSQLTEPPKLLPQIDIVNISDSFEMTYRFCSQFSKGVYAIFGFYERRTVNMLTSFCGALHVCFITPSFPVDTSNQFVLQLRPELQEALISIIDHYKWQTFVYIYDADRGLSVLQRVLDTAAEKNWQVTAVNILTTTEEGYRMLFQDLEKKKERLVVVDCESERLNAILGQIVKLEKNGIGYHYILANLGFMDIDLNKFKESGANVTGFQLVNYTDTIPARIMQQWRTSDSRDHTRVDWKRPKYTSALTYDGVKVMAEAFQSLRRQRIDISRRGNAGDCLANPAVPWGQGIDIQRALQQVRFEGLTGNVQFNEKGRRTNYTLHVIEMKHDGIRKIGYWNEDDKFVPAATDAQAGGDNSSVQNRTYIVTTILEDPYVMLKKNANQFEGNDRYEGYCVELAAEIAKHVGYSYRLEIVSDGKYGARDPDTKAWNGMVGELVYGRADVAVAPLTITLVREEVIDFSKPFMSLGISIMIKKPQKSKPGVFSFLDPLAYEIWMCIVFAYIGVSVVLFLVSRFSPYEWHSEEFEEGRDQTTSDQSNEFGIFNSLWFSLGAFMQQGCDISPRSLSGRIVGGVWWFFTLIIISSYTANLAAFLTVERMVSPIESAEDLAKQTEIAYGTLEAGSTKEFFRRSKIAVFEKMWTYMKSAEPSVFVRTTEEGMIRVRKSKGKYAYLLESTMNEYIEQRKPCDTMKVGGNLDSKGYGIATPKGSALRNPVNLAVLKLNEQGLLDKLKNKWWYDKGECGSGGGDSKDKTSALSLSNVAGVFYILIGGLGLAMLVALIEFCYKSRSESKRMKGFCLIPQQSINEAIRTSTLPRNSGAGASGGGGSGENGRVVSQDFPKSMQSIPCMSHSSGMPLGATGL
rat Gamma-Aminobutyric Acid Type A Receptor, Non-Selective (GABAR-NonSelective), Gabra1 (gene 29705), sequence (P62813 whole entry, looked up): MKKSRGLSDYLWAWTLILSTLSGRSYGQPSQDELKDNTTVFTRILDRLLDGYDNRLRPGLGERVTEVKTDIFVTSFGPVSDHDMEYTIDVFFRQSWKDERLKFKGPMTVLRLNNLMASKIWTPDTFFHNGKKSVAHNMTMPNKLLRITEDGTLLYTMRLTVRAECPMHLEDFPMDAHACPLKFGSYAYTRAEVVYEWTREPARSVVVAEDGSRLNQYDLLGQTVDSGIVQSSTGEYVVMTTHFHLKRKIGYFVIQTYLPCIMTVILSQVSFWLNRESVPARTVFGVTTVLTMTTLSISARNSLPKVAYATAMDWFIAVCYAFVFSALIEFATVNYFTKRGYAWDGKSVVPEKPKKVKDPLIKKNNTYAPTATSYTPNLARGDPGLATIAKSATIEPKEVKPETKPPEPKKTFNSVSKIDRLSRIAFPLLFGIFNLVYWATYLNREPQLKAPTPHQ
rat Vasopressin 1 Receptor (V1), Avpr1a (gene 25107), sequence (P30560 whole entry, looked up): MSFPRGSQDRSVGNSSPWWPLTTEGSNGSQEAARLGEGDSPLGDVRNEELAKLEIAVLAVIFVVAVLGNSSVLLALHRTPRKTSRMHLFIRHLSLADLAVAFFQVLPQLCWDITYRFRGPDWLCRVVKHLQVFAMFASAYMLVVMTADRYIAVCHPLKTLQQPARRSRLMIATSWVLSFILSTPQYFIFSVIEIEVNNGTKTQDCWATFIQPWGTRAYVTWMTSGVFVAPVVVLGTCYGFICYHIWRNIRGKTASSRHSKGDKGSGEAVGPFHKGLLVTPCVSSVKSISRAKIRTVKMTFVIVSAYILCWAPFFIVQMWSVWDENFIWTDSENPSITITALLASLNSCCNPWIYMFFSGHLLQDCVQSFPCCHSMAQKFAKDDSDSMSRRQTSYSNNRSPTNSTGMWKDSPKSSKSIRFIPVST

CN(C[C@@H](CC[N+]12CCC(C3CCCCC3)(CC1)CC2)c1ccc(Cl)c(Cl)c1)C(=O)c1cc(C(F)(F)F)cc(C(F)(F)F)c1
active: [1] 0.403 µM | [2] 5.47 µM | [4] 38.2 µM
inactive: [3]

CN(C)c1ccc(C(=C2C=CC(=[N+](C)C)C=C2)c2ccc(N(C)C)cc2)cc1
inactive: [6] | [3]
active: [5] 9.73 µM | [1] 15.6 µM | [2] 11.5 µM | [7] 16.4 µM | [8] 4.99 µM | [9] 0.263 µM | [10] 16.7 µM | [11] 1.4 µM

CCN(CC)C(=O)c1cc(S(=O)(=O)Cc2ccccc2)c(N2CCC(c3ccccc3)CC2)cc1N(CC)CCN(C)C
active: [5] 7.81 µM | [1] 23.4 µM | [9] 0.419 µM | [11] 3.31 µM

COc1cccc([C@H](O)C2CCN(CCc3ccc(F)cc3)CC2)c1OC
active: [5] 1.85 µM | [8] 25 µM | [9] 3.64 µM
inactive: [10]

Cc1cc(F)ccc1-c1cc(N2CC[C@@H](O)[C@H]2CO)ncc1N(C)C(=O)C(C)(C)c1cc(C(F)(F)F)cc(C(F)(F)F)c1
active: [12] 8.39 µM | [1] 0.274 µM | [9] 5.99 µM
inactive: [13]

O=C1c2ccccc2C(=O)N1CCc1noc(-c2ccc(CN3CCCCCC3)s2)n1
inactive: [2] | [7] | [13]
active: [5] 3.3 µM | [1] 12 µM | [8] 6.2 µM | [9] 13.4 µM

O=C1CCC(C2CCCCC2)CC1
inactive: [5] | [7] | [13]

CCCCCCCCCCCC[N+](C)(C)C
active: [5] 37.3 µM | [1] 44.9 µM | [9] 13 µM

Cc1oc2c(NC(=O)c3c(Cl)cccc3Cl)cccc2c1C(C)(C)O
active: [11] 1.26 µM
inactive: [1] | [13]

Clc1cc(Cl)c2c(c1)N=C1CCCCCN1C2
active: [5] 5.33 µM | [7] 5.61 µM | [9] 6.64 µM | [10] 12.5 µM

CCN(Cc1cccnc1)C(=O)c1cccc(Cl)c1[C@]1(C)C(=O)N(Cc2ccc(OC)cc2OC)c2ccc(Cl)cc21
active: [5] 4.68 µM | [1] 23.6 µM | [2] 9.75 µM | [14] 29 µM | [8] 5.48 µM | [9] 17.5 µM | [15] 16.8 µM | [11] 1.07 µM
